Reference: PubChem BioAssay (NCI)
About 83,000 compounds went through this panel and 20% of them were active in at least one assay; those are over-represented in the sample as a whole.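 96-well plates, one dose, 48 hours. Percent growth reported; active if below 10.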 Unmarked numbers belong to inactive results. Activity calls are given as the source filed them.

Each compound was assayed on NCI/ADR-RES ovarian (assay: NCI-60 one-dose screen, 48 h (100 = growth as untreated, 0 = no growth, -100 = all killed)). Conditions: 10 µM unless noted.
Experimental: Growth inhibition of the NCI/ADR-RES human […] tumor cell line is measured as a screen for anti-cancer activity. Cells are grown in 96 well plates and exposed to the test compound for 48 hours. Compounds are tested at a single concentration, which is 10^-5 M for most compounds. The reported endpoint is percent growth (GI% or GIPRCNT), where numbers from 0 - 100% represent growth inhibition, and numbers from -100% - 0 represent cell death. For example, a value of 40 represents 60% growth inhibition. A value of 0 means no net growth occurred over the course of the experiment. A value of -40 indicates 40% of cells at the beginning of the experiment died by the end of the experiment. A value of -100 means all cells are dead at the end of the experiment.
NCI-60 Human Tumor Cell Lines Screen was performed using the standard one-dose NCI protocol, which is described in more detail at https://dtp.cancer.gov/discovery_development/nci-60/default.htm.
Compounds with GIPRCNT values below 10 were considered active. Activity score was based on GIPRCNT using the following formula: […]
Score is 0 for GIPRCNT values of 100 or above, 50 for GIPRCNT values of 0, and 100 for GIPRCNT values of -100.

First: Cc1cc(OCc2ccc(C(F)(F)F)cc2)c2c(c1)C(=O)C=C(NCCN1CCCC1)C2=O
Second: NS(=O)(=O)N(c1cc(C(F)(F)F)cc(C(F)(F)F)c1)C1CCN(Cc2ccc(F)cc2)CC1
The growth of the first is higher: 81.1% for the first, 51.3% for the second.

Going from `O=C(COc1cccc(/C=C2/Oc3ccccc3C2=O)c1)Nc1nccs1` to `COc1ccc(C(=O)COc2ccc(/C=C3\Oc4ccc(Cl)cc4C3=O)cc2)cc1`, the growth rises from 83.3% to 88.6%.

Compared with `COc1ccc(CCN2CCCn3c2nc2ccccc2c3=O)cc1`, `NCCN1CCN(c2nccc(-c3ccc4ccccc4c3)n2)CC1` is higher in growth: 14.7% for the first, 69.4% for the second.

Compared with `O=C1Nc2ccccc2/C1=C/C(=N/c1nnc(-c2ccccc2)s1)c1ccccc1`, `COc1ccccc1/C=C(/C(=O)c1ccccc1)c1ccccc1` is higher in growth: 46.2% for the first, 92.1% for the second.

First: COc1ccc(-c2cc(-c3ccc(N(C)C)cc3)nc(NC(=O)c3ccncc3)n2)cc1
Second: COc1ccc(S(=O)(=O)NCCNc2nccc(-c3c(-c4cccc(N)c4)nc4sccn34)n2)cc1
The growth of the first is lower: 96.6% for the first, 101% for the second.

First: C[C@@H]1CCC2=C(CCC[C@]2(C)C(=O)O)[C@@]1(C)CCc1ccoc1
Second: CC1=C(C)C(=O)OC([C@](C)(O)[C@]2(O)CC[C@@]3(O)[C@@H]4C[C@H]5O[C@]56CC=CC(=O)[C@]6(C)[C@H]4CC[C@]23COC(=O)c2ccc(C)o2)C1 (stereo not given in full)
The growth of the first is higher: 98.7% for the first, 14.5% for the second.

Compared with `CCCCCC(=O)Oc1ccc(/C(=C(\C)c2ccccc2)c2ccc(OCCN(CC)CC)cc2)cc1`, `C/C(Cc1ccc(Cl)cc1)=C(\c1ccc(OCCN2CCCCCC2)cc1)c1ccc(OC(=O)Cc2ccccc2)cc1` is lower in growth: 74.2% for the first, 72.4% for the second.

Compared with `CCCCNP1(NCCCC)=NP(NCCCC)(NCCCC)=NP(NCCCC)(NCCCC)=NP(NCCCC)(NCCCC)=N1`, `CCCCN(CCCC)Cc1c(C)[nH]c2cc(OC)ccc2c1=O` is higher in growth: 97.2% for the first, 104% for the second.

First: Nc1ccc(N2CCOCC2)cc1
Second: CN1CCOCCOCCOc2ccccc2NC(=O)c2nc(cnc2N)-c2ccc(cc2)S1(=O)=O
The growth of the first is higher: 85.6% for the first, 43.5% for the second.

Compared with `COc1cc(/C=N/N(C)C)ccc1O`, `CCN(CC)CC(O)CNc1c2ccc([N+](=O)[O-])cc2nc2cc(OC)c(OC)cc12` (stereo not given) is lower in growth: 107% for the first, 51.7% for the second.

Compared with `COC1C/C(=N\O)C2OC(c3ccccc3)OCC2O1` (stereo not given), `O=C1C[C@H](Sc2nc(-c3ccc(F)cc3)cc(C(F)(F)F)n2)[C@H]2CO[C@@H]1O2` is higher in growth: 103% for the first, 106% for the second.

Going from `CCN(CC)CCC(=O)Nc1ccc(Cn2nnc3c2C(=O)c2nnn(Cc4ccc(NC(=O)CCN(CC)CC)cc4)c2C3=O)cc1` to `O=C(CCCCN1CCOCC1)Nc1ccc(Cn2nnc3c2C(=O)c2nnn(Cc4ccc(NC(=O)CCCCN5CCOCC5)cc4)c2C3=O)cc1`, the growth falls from 99.3% to 11%.

Compared with `Cc1ccn2c(-c3csc(Nc4cccc(O)c4)n3)c(C)nc2c1`, `O=c1c2cccc3c(Nc4ccccn4)ccc(c32)c2nc3ccccc3n12` is higher in growth: 14.4% for the first, 74.6% for the second.

Going from `Oc1c(Cl)cc(Cl)cc1CNc1nccnn1` to `Cc1cc(Nc2nc(N3CCNCC3)nc3ccccc23)n[nH]1`, the growth rises from 98.5% to 107%.

Compared with `CN1Cc2c(cc(CN3CCCCC3)n2C)C(c2ccc(Br)cc2)C1` (stereo not given), `C/C(Cc1ccc(Cl)cc1)=C(\c1ccc(OCCN2CCCCCC2)cc1)c1ccc(OC(=O)C2CCCCC2)cc1` is lower in growth: 88.1% for the first, 70.4% for the second.

Going from `O=C(CO[N+](=O)[O-])Nc1ccc(C(=O)/C=C/c2ccc(Cl)cc2)cc1` to `CNC(=O)c1cc(Oc2ccc3nc(NC(=O)Nc4ccc(N5CCC(N(C)C)CC5)cc4)sc3c2)ccn1`, the growth rises from 29.9% to 110%.

First: O=S(=O)(NCCCNc1cc(-c2cn(-c3ccccc3)nc2-c2ccccc2)ccn1)c1ccc(C(F)(F)F)cc1
Second: COc1ccc(C(=O)c2sc3nc(-c4ccccc4OC)ccc3c2N)cc1OC
The growth of the first is higher: 46.2% for the first, 33.1% for the second.

Going from `Cn1c(=O)c2[nH]c(C(O)C(O)C(O)C(O)CO)nc2n(C)c1=O` (stereo not given) to `O=C1C(Cl)=C(Cl)C(=O)c2c1nc1n2CCCC1`, the growth falls from 100% to 93.5%.

With `O=C(O)c1c([N+](=O)[O-])cnc2ccccc12` the growth was 96.7%.

With `CCCCCCCCCCCCCCCCNCCC[C@@H](C)[C@H]1CC[C@H]2[C@@H]3[C@H](OCCCN)C[C@@H]4C[C@H](OCCCN)CC[C@]4(C)[C@H]3C[C@H](OCCCN)[C@]12C` the growth was -60.6% (active).
With `CC(=O)C1=C(O)C=C2Oc3c(C(=O)/C=C/c4c(Cl)cccc4Cl)c(O)c(C)c(O)c3[C@]2(C)C1=O` the growth was -23.4% (active).
With `COc1cc(/C=C2\CN(C(=O)CCN3CCC(=NO)CC3)C/C(=C\c3cc(OC)c(OC)c(OC)c3)C2=O)cc(OC)c1OC` the growth was 9.97% (active).
